# Results filed as inconclusive are left out. Entries that show only a call come without a potency. Calls of active or inactive are those of the source. Calls follow the shape of the dose curve; as a rule, active = well fitted inhibition curve with a large enough effect; inconclusive = small, poorly fitted or top-dose-only effect; inactive = no such curve, though single readings can be large or run the other way.
# Molecular target: Nicotinamide N-methyltransferase (Homo sapiens) (UniProt P40261)
# Sequence (P40261 whole entry, looked up): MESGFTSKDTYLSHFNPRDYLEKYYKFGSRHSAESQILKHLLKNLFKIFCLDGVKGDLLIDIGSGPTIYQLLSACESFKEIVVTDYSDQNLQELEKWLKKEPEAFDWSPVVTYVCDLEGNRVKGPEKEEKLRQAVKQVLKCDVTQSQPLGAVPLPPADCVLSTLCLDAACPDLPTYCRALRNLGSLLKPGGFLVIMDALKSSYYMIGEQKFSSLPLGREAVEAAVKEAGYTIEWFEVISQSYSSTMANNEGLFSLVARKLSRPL
# Experiment: qHTS Assay for Inhibitors of N-terminal methyltransferase 1 (NTMT1): NNMT MTaseGlo counterscreen assay
# Settings: NNMT enzyme, MTase-Glo luminescence counterscreen; series mostly up to 57.1 µM
# Source text: Assay Submitter (PI): Rong Huang Ph.D, Purdue University, West Lafayette, IN 47907
# The N-terminal methytransferase 1 is the first methyltransferase that methylates protein alpha-N-amines and plays an important role in regulating cell mitosis, chromatin interactions and DNA repair. It is observed to be over-expressed in various cancer patient tissues like malignant melanoma and colorectal cancer tissues. Knockdown of NTMT1 in cancer cells causes cell mitotic defects and enhances sensitivity to DNA damaging chemotherapeutics. […] These critical cellular processes in which NTMT1 is implicated, coupled with emerging links to cellular dysfunction, strengthen the inference that NTMT1 is a compelling novel anticancer target. Progress have been made in understanding the molecular properties of NTMT1 and the biological consequences of protein alpha-N-terminal methylation, but there are no specific small molecule probes available for NTMT1 to fully characterize its MTase activity. To address this unmet need, a panel of assay is created and established to enable quantitative high-throughput screening (qHTS) for novel, potent, and selective small molecule NTMT1 inhibitors. Two orthogonal qHTS that use different reagents (ThioGlo vs. MTaseGlo) are developed for primary robotic screening against the NCATS chemical library of more than 400,000 small molecules. Identified inhibitors are reacquired, validated, and further characterized.
# MTaseGlo Assay is a luminescence screen that measure the activity of methyltransferases based on the reaction product S-adenosyl homocysteine (SAH). The substrate SAM is converted to SAH upon enzyme activation. MTase-Glo reagent and detection solution convert SAH to ATP and measure the light from the luciferase reaction. Nicotinamide N-methyltransferase (NNMT) is a cystolic enzyme that catalyzes the transfer of a methyl group from the co-factor SAM onto the substrate, nicotinamide (NA) to form 1-methyl-nicotinamide (MNA) and SAH. NNMT MTaseGlo assay is used as a counterscreen to evaluate selectivity of identified inhibitors.
# Early Translation Branch (ETB)
# National Center for Advancing Translational Sciences (NCATS)
# National Institute of Health (NIH)
# NNMT enzyme, SAM, NA, and control is provided by the Huang laboratory.
# In brief, 3 µL of enzyme mixture (final concentrations of 125 nM and 100 µM for NNMT and SAM, respectively) into all wells of a 1,536-well solid-bottom white plate (Greiner Bio One, Monroe, NC). 23 nL of DMSO or compound (final concentration range 234 nM to 143 microM) was transferred via Wako Pin-tool (Wako Automation, Richmond, VA) and incubated (RT) for ~15 minutes. Next, 1 µL of substrate (final concentration 1 µM NA) or buffer was dispensed, and the reaction proceeded for 30 minutes (RT, protected from light) followed by a 1 microL addition of [5X] MTase-Glo Reagent(R). Samples were incubated (RT, protected from light) for 30 minutes to allow for SAH to be converted to ADP, followed by a 5 microL addition of [1X] MTase-Glo Detection Solution(R) to allow for ADP to be converted to ATP, which was then detected with a luciferase reaction. Samples were centrifuged for 15 seconds at 1,000 RPM's, followed by a RT incubation for 30 minutes. Plates were then read using Luminescence optics on a ViewLux detector. Data were normalized to no-enzyme (0% activity) and no-inhibitor (DMSO; 100%) controls, and the resulting percent inhibition data were fitted to a 4-parameter Hill equation using Graphpad Prism.
# Potency is read from the fitted curve at half-maximal effect.
row,Compound,Potency
1,[N-]=[N+]=Nc1nc2c(N)ncnc2n1C1OC(CO)C(O)C1O (stereo not given),inactive
2,Nc1ncnc2c1ncn2[C@@H]1O[C@H](COP(=O)(O)OP(=O)(O)OC[C@H]2OC(O)[C@H](O)[C@@H]2O)[C@@H](O)[C@H]1O (stereo not given in full),inactive
3,NC[C@@H]1O[C@H](C23CC4CC(CC(C4)C2)C3)Cc2c1ccc(O)c2O,inactive
4,Cc1ccc(O)c(N=Nc2ccccc2)n1,14.1 µM (active)
5,Cc1cccc(C2CN(C)CCc3c2cc(O)c(O)c3Cl)c1 (stereo not given),inactive
6,O=c1c(-c2ccc(O)cc2)coc2cc(O)cc(O)c12,inactive
7,N#C/C(=C\c1ccc(O)c(O)c1)C(=O)Nc1ccccc1,inactive
8,CC/C(=C(\c1ccccc1)c1ccc(OCCN(C)C)cc1)c1ccccc1,inactive
9,CN(C)CCCN1c2ccccc2Sc2ccc(C(F)(F)F)cc21,inactive
10,COc1cc2c(NC3CCN(C)CC3)cc(N3CCCCN(C)CC3)cc2cc1OCCOCCN(C)C,inactive
11,C=CCN1CCc2cc(O)c(O)cc2[C@H](c2ccccc2)C1,inactive
12,Nc1nc(F)nc2c1ncn2[C@@H]1O[C@H](CO)[C@@H](O)[C@@H]1O,inactive
13,Nc1nc(Cl)nc2c1ncn2[C@@H]1O[C@H](CO)[C@@H](O)[C@@H]1F,inactive
14,OCC1OC(n2cnc3c(=S)nc[nH]c32)C(O)C1O (stereo not given),inactive
15,Nc1ncnc2c1ncn2[C@@H]1O[C@H](CO)[C@@H](O)[C@H]1O,inactive
16,Clc1ccc(N2CCN(Cc3c[nH]c4ncccc34)CC2)cc1,inactive
17,Cc1cccc(C)c1OCC(N)C(C)C (stereo not given),inactive
18,CN(C)CCCN1c2ccccc2Sc2ccccc21,inactive
19,Cn1ncc(S(=O)(=O)Cc2ccccc2)c(Br)c1=O,inactive
20,Cc1c(OCC(F)(F)F)ccnc1CS(=O)c1nc2ccccc2[nH]1 (stereo not given),inactive

row,Compound,Potency
1,OC[C@H]1O[C@@H](n2cnc3cncnc32)[C@H](O)[C@@H]1O,11.2 µM (active)
2,CCn1nc(C(=O)O)c(=O)c2cc3c(cc21)OCO3,inactive
3,Nc1ncnc2c1ncn2[C@@H]1O[C@H](C(=O)N2CCN(CC(=O)Nc3cccc4c3CNC4=O)CC2)[C@@H](O)[C@H]1O,inactive
4,CCN(CC)C(C)CN1c2ccccc2Sc2ccccc21 (stereo not given),inactive
5,Oc1cc2c(cc1O)C(c1ccccc1)CNCC2 (stereo not given),inactive
6,NS(=O)(=O)c1cccc2c1c([N+](=O)[O-])cc1nc(O)c(O)nc12,inactive
7,CNC(=O)c1cnn(-c2nc(N)c3ncn([C@@H]4O[C@H](CO)[C@@H](O)[C@H]4O)c3n2)c1,inactive
8,O=C(N[C@@H](Cc1ccccc1)C(=O)CCl)OCc1ccccc1,inactive
9,c1cc(CN2CCCCC2)cc(OCCCNc2nc3ccccc3s2)c1,inactive
10,COc1cc2c(NC3CCN(C(C)C)CC3)nc(N3CCC(F)(F)CC3)nc2cc1OCCCN1CCCCC1,inactive
11,Cc1cc2nc3c(=O)[nH]c(=O)nc-3n(C[C@H](O)[C@H](O)[C@H](O)COP(=O)(O)OP(=O)(O)OC[C@H]3O[C@@H](n4cnc5c(N)ncnc54)[C@H](O)[C@H]3O)c2cc1C,inactive
12,c1ccc(CN2CCC3(CCCc4ccccc43)CC2)cc1,inactive
13,CCC(=O)c1ccc2c(c1)N(CCCN(C)C)c1ccccc1S2,inactive
14,COc1cccc(OC)c1OCCNCC1CSc2ccccc2O1 (stereo not given),inactive
15,Cc1nnc(SCC2=C(C(=O)O)N3C(=O)[C@@H](NC(=O)Cn4cnnn4)[C@H]3SC2)s1,inactive
16,O=C1c2c(O)cc(O)cc2OC(c2ccc(O)c(O)c2)C1O (stereo not given),inactive
17,Nc1[nH]c(=O)nc2c1ncn2C1OC(CO)C(O)C1O (stereo not given),inactive
18,Cc1cccc(/C=C/c2ccccc2)n1,inactive
19,CN(C)CCCc1cc(C(=O)Nc2ccc(-c3ccncc3)cc2)ccc1O,inactive
20,Oc1ccccc1O,inactive

# — PubChem BioAssay AID1347146 (National Center for Advancing Translational Sciences (NCATS), 2019)
